UBC9 SUMO inh: inhibitors of in vitro SUMOylation cascade, primary screen, biochemical, HTRF, uHTS | SUMO-conjugating enzyme UBC9 (Homo sapiens), P63279 | HTRF SUMOylation assay, SAE1/SAE2 + UBC9 | inhibition, % at 35 µM | 0.36% of 290,000 active; in the data active = inhibition above about 50%, passing the limit was not always enough; inconclusive = no clear call, values can overlap the other calls
UBC13 polyUb: UBC13 polyubiquitin chain formation inhibitors, primary screen, biochemical, TR-FRET, uHTS; Ubiquitin-conjugating enzyme E2 N (Homo sapiens), P61088; AID 485273, 2010; inhibition, % at 20 µM; 0.47% of 330,000 active; in the data active = inhibition above about 45%, passing the limit was not always enough; inconclusive = no clear call, values can overlap the other calls
PREPL inhibitor: PREPL enzyme inhibitors, primary screen, biochemical, fluorescence polarization. Prolyl endopeptidase-like (Homo sapiens), Q4J6C6. recombinant PREPL, fluorescence polarization activity-based probe. inhibition, % at 5.96 µM. 0.68% of 320,000 active; in the data active = inhibition above about 43%;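 note: 0% = enzyme with DMSO and 100% = wells lacking enzyme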
ALR inh: inhibitors of human ALR sulfhydryl oxidase, primary screen, biochemical, H2O2 detection, HRP-luminol luminescence, single point. FAD-linked sulfhydryl oxidase ALR (Homo sapiens), P55789. purified ALR, DTT oxidation. inhibition, % (concentration not given with the values). 3.8% of 290,000 active. AID 485317, 2010;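 active = mean replicate inhibition above about 79%, with every replicate also reaching it, limit read from the data; inconclusive = only one of the two criteria met; inactive = mean below limit and not every replicate reaching it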
Rin1 Abl inh: inhibitors of Rin1-Abl protein binding, primary screen, biochemical, TR-FRET; Tyrosine-protein kinase ABL1 (Homo sapiens) + Ras and Rab interactor 1 (Homo sapiens), …; inhibition, % at 7.35 µM; 0.4% of 360,000 active; AID 588664, 2011; in the data active = inhibition above about 5%, passing the limit was not always enough
* marks the source's active call; other numbers are inactive results. Most compounds without a hit are left out; they make up all but 4.3% or so of the library.

CN1CCN([C@H]2CS(=O)(=O)N[C@@H]2COCc2ccccc2)CC1 was read as Rin1 Abl inh -0.9.
For COc1ccc(S(=O)(=O)N2CCCCC2)cc1NC(=O)C1CC1(Cl)Cl (stereo unspecified) the results were Rin1 Abl inh -2.6.
Cc1nc(C(=O)N2CCCC(Nc3ccc(C)c(C)c3)C2)cs1 (stereo unspecified) was read as UBC9 SUMO inh 14.2, UBC13 polyUb 5.1, ALR inh 99.0* and Rin1 Abl inh 0.1.
COc1ccc(NC2CCCN(C(=O)c3csc(C)n3)C2)cc1 (stereo unspecified) was read as UBC9 SUMO inh 7.3, UBC13 polyUb -9.6, PREPL inhibitor 1.4, ALR inh 99.3* and Rin1 Abl inh 2.5.
Screening C[C@@H]1Cn2cnc(C(=O)Nc3ccccc3)c2C(=O)N1 returned Rin1 Abl inh -0.9.
`Cc1ccc(NC2CCCN(C(=O)c3ccccn3)C2)cc1C` (stereo unspecified) gave UBC9 SUMO inh 4.5, UBC13 polyUb -2.6, PREPL inhibitor 13.0, ALR inh 98.9* and Rin1 Abl inh 3.3.
`Cc1ccc2nccc(C(=O)N3CCCC(Nc4ccc(C)c(C)c4)C3)c2c1` (stereo unspecified) gave UBC13 polyUb -8.8, PREPL inhibitor 25.8, ALR inh 98.9* and Rin1 Abl inh -1.1.
For CSc1ncccc1C(=O)N1CCCC(Nc2ccc(C)c(C)c2)C1 (stereo unspecified) the results were UBC9 SUMO inh 4.6, UBC13 polyUb -5.2, ALR inh 98.8* and Rin1 Abl inh -2.9.
`Cc1ccc(NC2CCCN(C(=O)c3cnsn3)C2)cc1C` (stereo unspecified) gave UBC9 SUMO inh -4.5, UBC13 polyUb -0.9, PREPL inhibitor 9.0, ALR inh 98.8* and Rin1 Abl inh -2.5.
Screening Cc1ccc(NC2CCCN(C(=O)c3cc(C(C)C)[nH]n3)C2)cc1C (stereo unspecified) returned UBC9 SUMO inh 0.0, UBC13 polyUb 3.1, ALR inh 98.5* and Rin1 Abl inh -1.6.
Screening CSc1nc(C(=O)N2CCCC(Nc3ccc(C)c(C)c3)C2)cs1 (stereo unspecified) returned UBC9 SUMO inh 17.1, UBC13 polyUb -5.8, PREPL inhibitor 24.4, ALR inh 98.4* and Rin1 Abl inh -2.8.
Screening COc1ccc(COC(=O)c2cccc(S(=O)(=O)N3CCCC3)c2)cc1F returned UBC9 SUMO inh 11.8, UBC13 polyUb 12.3, PREPL inhibitor 12.1, ALR inh -0.4 and Rin1 Abl inh 0.2.
Cc1ccc(N2CC(C(=O)Nc3ccc(N4CCOCC4)cc3)CC2=O)cc1C (stereo unspecified) was read as UBC9 SUMO inh -2.5, UBC13 polyUb 0.1, PREPL inhibitor 21.0, ALR inh -7.0 and Rin1 Abl inh -9.2.
For COc1ccc(C(=O)N2CCCC(Nc3ccc(C(C)C)cc3)C2)c(OC)n1 (stereo unspecified) the results were UBC9 SUMO inh 0.4, UBC13 polyUb 4.4, PREPL inhibitor 14.8, ALR inh 31.5 and Rin1 Abl inh -6.8.
Cc1nc(CC(C)C)cc(C(=O)N2CCCC(Nc3ccc(C)c(C)c3)C2)n1 (stereo unspecified) was read as UBC9 SUMO inh 1.4, UBC13 polyUb -5.1, PREPL inhibitor 14.8, ALR inh inconclusive and Rin1 Abl inh 5.7.
CC(C)c1ccc(NC2CCCN(C(=O)c3cc(C(C)C)[nH]n3)C2)cc1 (stereo unspecified) was read as UBC9 SUMO inh -13.6, UBC13 polyUb -1.1 and Rin1 Abl inh 0.2.
C[C@H](OC(=O)NCc1ccc(C(F)(F)F)cc1)[C@@H]1O[C@@]2(C)CCC[C@@H]1O2 was read as UBC13 polyUb -1.4, PREPL inhibitor 7.0, ALR inh -7.1 and Rin1 Abl inh 2.3.
For Cc1cc(C(=O)N2CCCC(Nc3ccc(F)cc3)C2)n(C)n1 (stereo unspecified) the results were UBC9 SUMO inh 10.0, UBC13 polyUb -9.3, PREPL inhibitor 6.3, ALR inh 54.5 and Rin1 Abl inh 1.2.

Screening results as filed in PubChem BioAssay.
